Here are results for 45 compounds from PubChem BioAssay AID1259417 (TB Discovery Research, Infectious Disease Research Institute, 2018).

The nature of the experiment: M. tuberculosis growth inhibition, HTS (AID 1259417).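 Further: bacteria grown with compound for 5 days at 37 °C.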 Conditions: stronger effect = higher value, concentration not given here.
Setting [1] is: M. tuberculosis DsRed fluorescence growth inhibition.
Setting [2] is: M. tuberculosis growth inhibition.

The whole screen tested about 1,100 compounds, of which about 760 (69%) were called active. How the calls were made is not given here. So high a share suggests a set chosen from earlier hits. The list shows a part of the results.

One may read the inhibition as the relative decrease from the control value, in per cent. For the compound `COc1cccc(-n2nnnc2S(=O)(=O)Cc2ccccc2)c1`, the inhibition under setting [1] was 100% (active) and the inhibition under setting [2] turned out to be 101%.
The corresponding values for `Cc1cc2ncn(Cc3ccc(C(C)C)cc3)c2cc1C` are 90.4% (active) and 98.3%.
Take `Cc1cccc(OCC(O)CN2CCN(C(c3ccccc3)c3ccccc3)CC2)c1C` (stereo not given): the inhibition is, setting by setting: under setting [1], -6.14% (inactive); under setting [2], -29.9%.
The matching figures for `O=C(CC12CC3CC(CC(C3)C1)C2)Nc1ccc2c(c1)OCCO2`: 40.1% (active) and 16.6%.
With `COc1cc(/C=C/c2ccc3c([N+](=O)[O-])cccc3n2)ccc1OCC(=O)O`, the inhibition under setting [1] was 89.6% (active) and the inhibition under setting [2] worked out at 92.7%.
Consider `CC1Cc2cc(-c3nn(-c4ccccc4)cc3C=C3SC(=S)NC3=O)ccc2O1` (stereo not given), for which the inhibition by setting is: under setting [1], 27% (active); under setting [2], 38.2%.
The matching figures for `O=C(CSc1nnc(Cc2ccccc2)o1)NCCc1ccccc1`: 63.5% (active) and 42%.
The corresponding values for `COc1ccc(C2=CC(c3c(C)nn(-c4ccccc4)c3Cl)n3nnnc3N2)cc1OC` (stereo not given) are 99.1% (active) and 93.4%.
The matching figures for `CCOc1cc(CNC(C)C23CC4CC(CC(C4)C2)C3)cc(Cl)c1OCC(=O)NC(C)(C)C` (stereo not given): 99.2% (active) and 98.2%.
In the case of `CCOc1ccc2ccccc2c1C(=O)Nc1sc(C)c(C)c1C(N)=O`, the inhibition runs as follows: under setting [1], 9.82% (inactive); under setting [2], 9.7%.
For `Clc1ccc(OCCCNCc2ccccc2)c2ccccc12`, the inhibition under setting [1] is -2.3% (inactive) and the inhibition under setting [2] was -30%.
Regarding `CCCCCCCCOC(=O)c1c(CSC(=N)N)n(C)c2cc(Br)c(OC(C)=O)cc12`, the inhibition is, setting by setting: under setting [1], 26.7% (inactive); under setting [2], 4.13%.
The matching figures for `CCC(=O)N1CCN(c2ccc(Cl)cc2NC(=O)CC23CC4CC(CC(C4)C2)C3)CC1`: 6.85% (inactive) and 6.57%.
The corresponding values for `c1c2c(cc3sc(N4CCCC4)nc13)OCO2` are 100% (active) and 99.8%.
Regarding `COc1ccc(-c2nnc(SCC(=O)OC3CCCCC3)o2)cc1OC`, the inhibition runs as follows: under setting [1], 50.5% (active); under setting [2], 80.2%.
The corresponding values for `Cc1ccc(NC(=O)CC2COc3ccccc3O2)cc1Cl` (stereo not given) are 2.96% (inactive) and -10.1%.
As for `c1ccc2c(NCCc3c[nH]c4ccccc34)c3ccccc3nc2c1`, the inhibition under setting [1] is 27.2% (active) and the inhibition under setting [2] was 59.7%.
In the case of `CCCn1nnc(NC(=O)COc2ccc(C3CCCCC3)cc2)n1`, the inhibition under setting [1] was 26.3% (active) and the inhibition under setting [2] stood at 72.9%.
In the case of `Oc1cccc2ccc(C=Cc3cccc(F)c3)nc12`, the inhibition was 98.8% (active) under setting [1] and 99.7% under setting [2].
The matching figures for `Cc1cc(-c2csc(Nc3ccc(S(N)(=O)=O)cc3)n2)ccc1F`: 12% (inactive) and 9.99%.
`COc1ccccc1-c1nnc(NC(=O)c2sc3ccccc3c2Cl)o1`: the inhibition runs as follows: under setting [1], -1.61% (inactive); under setting [2], -16%.
The matching figures for `Oc1ccc(CSc2ccccc2)c2cccnc12`: 29% (active) and 45.1%.
The corresponding values for `CCOC(=O)COc1cc2oc(=O)cc(CC)c2cc1Cl` are 6.17% (inactive) and 26.9%.
The corresponding values for `CCOC(=O)COc1ccc2c(c1)c(C(=O)OCC)c(C)n2CC` are 51.2% (active) and 69.6%.
On to `CCOC(=O)COc1ccc(S(=O)(=O)N2CCc3ccccc3C2)cc1`, for which the inhibition reads like this: under setting [1], 80.1% (active); under setting [2], 96.9%.
The corresponding values for `CCOC(=O)CNC(=O)CSc1ncnc2c1nnn2Cc1ccccc1F` are 17.3% (inactive) and 22.5%.
As to `CN(C)c1ccc(Nc2nc(-c3ccc(O)cc3O)cs2)cc1`, the inhibition reads like this: under setting [1], 36% (active); under setting [2], 10.8%.
Regarding `Oc1ccccc1-c1n[nH]c(/C=C/c2ccc(Cl)cc2)n1`, the inhibition is 2.06% (inactive) under setting [1] and -29.9% under setting [2].
As for `CN(Cc1nc2ccccc2c(=O)[nH]1)Cc1nc2ccsc2c(=O)[nH]1`, the inhibition under setting [1] was 97.2% (active) and the inhibition under setting [2] stood at 96.7%.
With `CCOC(=O)COc1ccc(S(=O)(=O)N2CCC(C)CC2)cc1`, the inhibition by setting is: under setting [1], 72.7% (active); under setting [2], 91.2%.
In the case of `C1=CC2CC1CC2CN1CCC(N(CCc2ccccc2)Cc2ccccc2)CC1` (stereo not given), the inhibition was 99.4% (active) under setting [1] and 96.9% under setting [2].
Regarding `Nc1ncnc(Sc2nc3ccccc3s2)c1[N+](=O)[O-]`, the inhibition under setting [1] is 100% (active) and the inhibition under setting [2] was 99.4%.
`Cc1ccc(-c2nnc3sc(CCc4ccccc4)nn23)cc1`: the inhibition under setting [1] was 100% (active) and the inhibition under setting [2] was determined as 100%.
The matching figures for `COc1ccc(Cc2nn3c(-c4ccccc4)nnc3s2)cc1`: 100% (active) and 100%.
In the case of `CCSc1ccc(CC(=O)Nc2nnc(-c3ccc4c(c3)OCCO4)o2)cc1`, the inhibition runs as follows: under setting [1], 2.15% (inactive); under setting [2], 7.09%.
The corresponding values for `COC(=O)c1ccc(NC(=O)CC23CC4CC(CC(C4)C2)C3)cc1` are 5.38% (inactive) and -0.346%.
The matching figures for `COC(C)(C)C#CC(=O)c1cccc2ccccc12`: 100% (active) and 98.9%.
The corresponding values for `CC1=NN(C(=O)c2ccccc2)C(O)(c2ccncc2)C1` (stereo not given) are 97.7% (active) and 94.3%.
For the compound `Cn1c(NC(=O)c2ccccc2)nc2ccccc21`, the inhibition is, setting by setting: under setting [1], 98.3% (active); under setting [2], 99.7%.
Take `CCOC(=O)c1c(NC(=O)c2ccc([N+](=O)[O-])c(C)c2)sc(C)c1-c1ccccc1`: the inhibition was 2.11% (inactive) under setting [1] and -28.3% under setting [2].
For the compound `Cc1cc(Cl)ccc1NC(=O)CCc1ccc(S(=O)(=O)NC(C)C)cc1`, the inhibition reads like this: under setting [1], 94.8% (active); under setting [2], 83.1%.
With `Cc1ccc(C(=O)NCCC23CC4CC(CC(C4)C2)C3)cc1`, the inhibition is, setting by setting: under setting [1], 100% (active); under setting [2], 97.3%.
The corresponding values for `Cc1ccc(Oc2cc(NC(=O)CCCn3nc(C)c([N+](=O)[O-])c3C)cc([N+](=O)[O-])c2)cc1` are 0.414% (inactive) and -13.5%.
The matching figures for `CCOC(=O)CNC(=O)CSc1nc(-c2cccc(C)c2)ns1`: 56.7% (active) and 71.3%.
The matching figures for `CCn1cc(C(=O)O)c(=O)c2cc(F)c(N3CCN(C(=S)Nc4cc(C(F)(F)F)ccc4Cl)CC3)cc21`: 47.9% (active) and 61.9%.
